From PubChem BioAssay (NCI) come the findings set out here.

About 83,000 compounds went through this panel and 20% of them were active in at least one assay; those are over-represented in the sample as a whole.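 For each line, cells grew in 96-well plates with the test compound present at a single concentration for 48 hours.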 Values without a mark were called inactive. Active and inactive are the calls of the source. Rule for the calls: active = growth percent below 10; inactive = the rest.

This assay relates to HL-60(TB) leukemia. The assay is described as follows: NCI-60 one-dose screen, 48 h (100 = growth as untreated, 0 = no growth, -100 = all killed). The following applies: 10 µM unless noted.
As for `NS(=O)(=O)c1cccc(Nc2nc(SCC(=O)c3ccc(Cl)cc3)nc3ccccc23)c1`, the growth was 90.9%.

`Cc1ccc(/C=C/CC(=O)Nc2ccc(C(=O)Nc3ccc(F)cc3N)nc2)cn1`: the growth was -19.6% (active).

For the molecule `CCC1=Cc2c(OC)cccc2OC12C=Cc1c(OC)cccc1O2` (stereo not drawn), the growth was -6.34% (active).

`COc1ccc(/C=C/C(=O)c2nnn(-c3ccc(Br)cc3)c2C)cc1OC`: the growth is 47.1%.

As for `CCc1cc(O)ccc1Nc1cc(-c2ccc(-n3cccn3)cc2)[nH]n1`, the growth was 58.6%.

As to `CC1CCN(S(=O)(=O)c2ncsc2-c2ccccc2)CC1`, the growth is 72.3%.

For the molecule `O=S(=O)(Nc1ccc2c(c1)OCO2)c1ccc(-c2cnc(C3CC3)o2)cc1`, the growth is 3.52% (active).

On to `C#C[C@]1(O)CC[C@H]2[C@@H]3CC=C4c5sc(Nc6cc(Cl)ccc6OC)nc5CC[C@]4(C)[C@H]3CC[C@@]21C`, for which the growth is 5.48% (active).

Regarding `C=C(C)[C@@H]1CC[C@]2(C(=O)NCCCCCN(CCC#N)CCC#N)CC[C@]3(C)[C@H](CC[C@@H]4[C@@]5(C)CCC(=O)C(C)(C)[C@@H]5CC[C@]43C)[C@@H]12`, the growth was 127%.

As to `N#C/C(=C\c1ccc(-c2ccc(F)cc2)o1)C(=O)Nc1ncc(Cc2ccc(Cl)cc2Cl)s1`, the growth is 22.5%.

Turning to `CN1CCN(Cc2ccc(NC(=O)c3cncc(C#Cc4cnc5ccc(O[C@@H]6CCOC6)nn45)c3)cc2C(F)(F)F)CC1`, the growth was -48.8% (active).

In the case of `CC1CC(=O)C2=C(C1)Nc1ccc(Br)cc1CC2c1c[nH]c2ccc(Br)cc12` (stereo not drawn), the growth was 21.2%.

For the molecule `O=S(=O)(NCCCNc1nccc(-c2[nH]c(-c3ccccc3)nc2-c2ccc(F)c(O)c2)n1)c1ccc(C(F)(F)F)cc1`, the growth is -3% (active).
